Assays:
ETS1 [1] = target: T1, ETS1 (UniProt P14921); assay: ETS1 binding intensity (PBM fluorescence), ETS1 alone (arbitrary fluorescence units); higher = stronger binding; settings: ETS1 concentration 1 nM; RUNX1 concentration 0 nM
T1 sequence: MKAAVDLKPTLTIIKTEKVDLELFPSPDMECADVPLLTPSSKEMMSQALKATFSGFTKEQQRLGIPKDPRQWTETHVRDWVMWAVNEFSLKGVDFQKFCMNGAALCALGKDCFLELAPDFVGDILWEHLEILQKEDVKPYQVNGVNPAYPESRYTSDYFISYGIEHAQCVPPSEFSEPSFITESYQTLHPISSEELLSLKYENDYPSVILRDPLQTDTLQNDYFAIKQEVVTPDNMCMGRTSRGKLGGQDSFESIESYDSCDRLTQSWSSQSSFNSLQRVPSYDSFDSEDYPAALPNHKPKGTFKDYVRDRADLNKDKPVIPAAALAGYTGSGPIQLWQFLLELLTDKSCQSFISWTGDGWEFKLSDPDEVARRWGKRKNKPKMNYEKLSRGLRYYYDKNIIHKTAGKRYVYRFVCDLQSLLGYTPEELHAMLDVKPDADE

ETS1 [2] = target: T1, ETS1; assay: ETS1 binding intensity (PBM fluorescence) in presence of RUNX1, normalised to ETS1-only experiment (arbitrary fluorescence units); higher = stronger binding; settings: ETS1 concentration 1 nM; RUNX1 concentration 25 nM

## GTGGGTAGGGAGGAAGCTGTGAAACCACCTCCCCTC
ETS1 [1]
  ETS1 binding intensity: 688
ETS1 [2]
  ETS1 binding intensity: 882

## CAGTCTCCTTCCGCGTCACCTCTGTGACCGCTGTGC
ETS1 [1]
  ETS1 binding intensity: 414
ETS1 [2]
  ETS1 binding intensity: 583

## ACGTCTTTATTTATCCTGTGGCTTCCCGACCCCCAC
ETS1 [1]
  ETS1 binding intensity: 537
ETS1 [2]
  ETS1 binding intensity: 576

## CTTCCTTCCCTTCCTTCTGCTCCCTCCCACAGCCGC
ETS1 [1]
  ETS1 binding intensity: 519
ETS1 [2]
  ETS1 binding intensity: 436

## TATCACGTTTCCTGCTGCTGCACCGCGACCTCAGCT
ETS1 [1]
  ETS1 binding intensity: 513
ETS1 [2]
  ETS1 binding intensity: 492

## GGAGGAAGAGAGGAAACGGGGGCGGCCGCAGCTTCT
ETS1 [1]
  ETS1 binding intensity: 836
ETS1 [2]
  ETS1 binding intensity: 1070

## TGGCTGGGCAGGAAGGCCTGTGGCTTACGGTTCCTG
ETS1 [1]
  ETS1 binding intensity: 551
ETS1 [2]
  ETS1 binding intensity: 651

## AAGTCAGAGTTTACTTCCGAACCCACAGTGCCAAGC
ETS1 [1]
  ETS1 binding intensity: 423
ETS1 [2]
  ETS1 binding intensity: 486

## GGGCTTCAGCGGATGAACAAGGTTACCACGGGGAGT
ETS1 [1]
  ETS1 binding intensity: 459
ETS1 [2]
  ETS1 binding intensity: 504

## GAACCCAGGTCTGCTTCCTGTGGCCACCATCTGTGC
ETS1 [1]
  ETS1 binding intensity: 761
ETS1 [2]
  ETS1 binding intensity: 684

## AAGCCCTAGAGGAAATTAGTACGTAACCACCTTCTG
ETS1 [1]
  ETS1 binding intensity: 540
ETS1 [2]
  ETS1 binding intensity: 844

## TGGGCCAGCACGTCCGGGTGGTCAGGACGCGCGCTT
ETS1 [1]
  ETS1 binding intensity: 458
ETS1 [2]
  ETS1 binding intensity: 451

## GCATTTCTCAGAAAAGGAAGCGGTTGTGCCGGGAGG
ETS1 [1]
  ETS1 binding intensity: 1530
ETS1 [2]
  ETS1 binding intensity: 2100

## GCTTTTCCGCTCCCAGAGTGCCCCGCCCACAGTTCA
ETS1 [1]
  ETS1 binding intensity: 477
ETS1 [2]
  ETS1 binding intensity: 426

## GGTCTGGAGGATGTTTGCAGCTGCTGTGGGTGGTGG
ETS1 [1]
  ETS1 binding intensity: 586
ETS1 [2]
  ETS1 binding intensity: 530

## GTGCAGGCCGGAAGGAAAAGGGTTGTGGGGCTCATT
ETS1 [1]
  ETS1 binding intensity: 1180
ETS1 [2]
  ETS1 binding intensity: 1420

## GCAGGAAACGCTTTCTTAACACTATGTGGGTGAGGT
ETS1 [1]
  ETS1 binding intensity: 763
ETS1 [2]
  ETS1 binding intensity: 691

## TTTCCTACAGAAGGATGTGGTTGGTGGGTTTGGTTT
ETS1 [1]
  ETS1 binding intensity: 619
ETS1 [2]
  ETS1 binding intensity: 3210
